For 40 molecules, inhibition results are on record in ChEMBL document CHEMBL3433997, “St. Jude Leishmania screening dataset” (2016).

What is called inhibition is the relative decrease from the control value, in per cent.

In the first test the target is Solute carrier family 2, facilitated glucose transporter member 1 (Homo sapiens) (UniProt P11166). In words: ST_JUDE_LEISH: Cytotoxicity at 2uM final concentration against transgenic Leishmania Mexicana promastigotes LmGLUT1 that are glucose transport deficient and complemented with the human glucose transporter GLUT1. Activity is measured by DNA content using SYBR green in vitro. In kind it is functional.
Sequence of Solute carrier family 2, facilitated glucose transporter member 1 (Homo sapiens) (P11166 whole entry): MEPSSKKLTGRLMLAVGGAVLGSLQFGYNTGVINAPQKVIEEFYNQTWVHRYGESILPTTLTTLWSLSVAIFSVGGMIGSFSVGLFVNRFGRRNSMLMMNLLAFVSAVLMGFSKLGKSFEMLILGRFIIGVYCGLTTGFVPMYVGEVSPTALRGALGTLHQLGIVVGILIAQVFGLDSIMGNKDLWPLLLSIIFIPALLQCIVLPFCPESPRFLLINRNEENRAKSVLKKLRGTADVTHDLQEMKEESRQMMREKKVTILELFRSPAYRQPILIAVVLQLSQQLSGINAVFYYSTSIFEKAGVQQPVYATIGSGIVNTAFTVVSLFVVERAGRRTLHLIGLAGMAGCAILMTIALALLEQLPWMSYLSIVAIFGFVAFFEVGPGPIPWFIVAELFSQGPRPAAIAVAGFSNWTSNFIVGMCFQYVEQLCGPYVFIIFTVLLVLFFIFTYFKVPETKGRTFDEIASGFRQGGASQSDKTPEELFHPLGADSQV
Take `COc1cc(/C=N/Nc2nc(Nc3ccccc3)nc(Nc3ccccc3)n2)ccc1OCc1ccccc1[N+](=O)[O-]`: the inhibition was found to be 4.18%.

For `CCN(CC)CCN(Cc1ccc(-c2ccc(C(F)(F)F)cc2)cc1)C(=O)Cn1c(SCc2ccc(F)c(F)c2F)nc(=O)c2c1CCC2`, the inhibition is 2.57%.

Turning to `C=CCn1c(C)cc(C(=O)COc2ccc(S(=O)(=O)N3CCOCC3)cc2[N+](=O)[O-])c1C`, the inhibition is 2.97%.

Regarding `COc1cc(Cc2cnc(N)nc2N)cc(OC)c1OCCCCC(=O)O`, the inhibition was -0.54%.

With `CS(=O)(=O)CCNc1nccc(N2CCc3ncnc(Nc4ccc(OCc5cccc(F)c5)c(Cl)c4)c3C2)n1`, the inhibition is -1.94%.

Take `COc1ccc(CN2CCC(CNCCc3ccccc3Oc3ccccc3)CC2)cc1`: the inhibition was -1.06%.

In the case of `CCc1cc(OC)ccc1C1CCN(CCCCNC(=O)c2ccc(NC(=O)c3ccc(Cl)cc3)cc2)CC1`, the inhibition is 3.47%.

`CCOc1ccccc1CCNC(C)Cc1ccc(C(=O)Nc2ccc(CC(C)NCCc3cccc(Cl)c3)cc2)cc1` (stereo not given): the inhibition came out at 28%.

In the case of `Cc1noc(C)c1-c1cccc(CNCc2cccc(-c3ccc(-c4nc5ccccc5[nH]4)s3)c2)c1`, the inhibition stood at 8.57%.

In the case of `N#Cc1cccc(NC(=O)Nc2ccc(-c3ccc(-c4nc5cc(C(F)(F)F)ccc5[nH]4)cc3)cc2)c1`, the inhibition came out at 3.68%.

Regarding `CC(=O)Nc1cccc(C(=O)Nc2ccc(-c3cccc(-c4nc5cc(C(F)(F)F)ccc5[nH]4)c3)cc2)c1`, the inhibition amounted to 2.13%.

For `Fc1cc(Cl)ccc1Nc1ccnc2cc(-c3ccc(CN4CCSCC4)o3)ccc12`, the inhibition worked out at 1.72%.

In the case of `CCC(NC(=O)c1ccccc1NC(=O)c1ccc(C)cc1)C(=O)OC` (stereo not given), the inhibition is -0.5%.

With `COc1cccc(-c2cc3c(NCc4ccncc4)nccc3s2)c1`, the inhibition is 3.12%.

As to `CNC(=O)NC1CCN(Cc2c(-c3cccs3)nc3ccccc3c2C(=O)N[C@@H](C)C2CCCCC2)CC1`, the inhibition was -1.53%.

Regarding `CN1CCC(NC(=O)c2cc(Oc3ccc4c(c3)CCN4C(=O)Nc3cccc(C(F)(F)F)c3)ccn2)CC1`, the inhibition worked out at 3.67%.

Take `CC(C)NC(=O)c1cccc(-c2cccc(OCCN3CCSCC3c3ccccc3)c2)c1` (stereo not given): the inhibition was 10.4%.

Take `NC(=O)c1cccc(C(=O)Nc2cccc(-c3cccc(-c4nc5cc(C(F)(F)F)ccc5[nH]4)c3)c2)c1`: the inhibition was -0.51%.

For `COCCNC(=O)c1ccc(OC2CCN(CC(C)=Cc3ccccc3)CC2)c(Cl)c1`, the inhibition was 2.65%.

Consider `N=C(NCCCCC1CCCCC1)c1cccc(C(=N)NCCCCC2CCCCC2)n1`, for which the inhibition is 0.33%.

In the case of `COc1ccc2nc(C)cc(Nc3ccc(Cl)c(Cl)c3)c2c1`, the inhibition stood at 7.6%.

With `COc1ccc(-c2cccc(NC(=O)c3ccc(C#N)cc3)c2)cc1CN1CCN(C)CC1`, the inhibition stood at 16.1%.

Consider `Cc1cc(C(=O)CN2C(=O)NC3(CCOc4ccccc43)C2=O)c(C)n1Cc1ccc(F)cc1` (stereo not given), for which the inhibition was 3.91%.

With `COc1cccc(CNC(=O)[C@@H]2CN(C(=O)c3ccccc3)CCN2)c1`, the inhibition is -0.92%.

With `Cc1cc(N[C@@H](Cc2ccccc2)C(=O)NCCc2ccccc2)nc(NCCc2ccccc2)n1`, the inhibition is 4.48%.

With `CCn1ccc2c(N3CCCS3(=O)=O)cc(C(=O)N[C@@H](Cc3ccccc3)[C@H](O)CNC(C)(C)c3cccc(OC)c3)cc21`, the inhibition is 0.43%.

For `N#Cc1cccc(NC(=O)Nc2cccc(-c3cccc(-c4nc5ccccc5[nH]4)c3)c2)c1`, the inhibition amounted to 5.25%.

For the molecule `CCc1cc(=O)[nH]c(-n2nc(C)cc2NC(=O)CC(c2ccccc2)c2ccccc2)n1`, the inhibition was 11.2%.

`O=C(/C=C/c1ccc(Cl)c(Cl)c1)N1CCC(CCN2CCC(c3c[nH]c4cnccc34)CC2)CC1`: the inhibition turned out to be 16%.

Turning to `CCc1nc(N)nc(N)c1-c1ccc(Cl)cc1`, the inhibition was found to be 2.26%.

With `CC1CNC(c2ccc(NC(=O)c3ccc(C(=O)Nc4ccc(C5=NC(C)CN5)cc4)cc3)cc2)=N1` (stereo not given), the inhibition was 8.16%.

Turning to `COc1ccccc1CNC(=O)c1cc(OC)c(OC)cc1NC(=O)c1cccs1`, the inhibition came to 10.5%.

On to `O=C(/C=C/c1ccc(Cl)c(Cl)c1)NCCCCCN1CC[C@H](NC(=O)c2ccc3c(c2)OCO3)C1`, for which the inhibition is 5.7%.

Take `COc1ccc(CNc2cc(C)nc3sc4c(c23)CCC2(C4)OCCO2)cc1`: the inhibition amounted to 1.79%.

Consider `COc1ccc(CNCc2ccc(-c3cccc(-c4nc5cc(F)ccc5[nH]4)c3)cc2)cc1`, for which the inhibition came out at 1.04%.

Regarding `Cc1nc2cc(/C=C/C(=O)NC3CCC(CCN4CCc5ccc(C#N)cc5CC4)CC3)ccc2[nH]1` (stereo not given), the inhibition is 3.09%.

For the molecule `CC(=O)Oc1c(C2C=CCCC2)c(OC(C)=O)c2ccccc2c1OC(C)=O` (stereo not given), the inhibition amounted to 1.04%.

As for `CN(C(=O)Nc1ccc(F)cc1)C1CCN(CCCCCNC(=O)/C=C/c2ccc(Cl)c(Cl)c2)CC1`, the inhibition was determined as 1%.

Take `CN(C(=O)Cc1ccc(Cl)c(Cl)c1)C1CCN(CCCCCNC(=O)/C=C/c2ccc(Cl)c(Cl)c2)CC1`: the inhibition stood at 4.46%.

For `CC(C)(C)c1ccc(CNC(=O)c2ccc(-c3nc4cc(C(C)(C)C)ccc4[nH]3)cc2)cc1`, the inhibition is 4.41%.

The target in the next test is Hexose transporter 1 (Plasmodium falciparum) (UniProt O97467). Nature of the test: ST_JUDE_LEISH: Cytotoxicity at 2uM final concentration against transgenic Leishmania Mexicana promastigotes LmPfHT that are glucose transport deficient and complemented with the Plasmodium falciparum hexose transporter. Activity is measured by DNA content using SYBR green in vitro. In kind it is functional.
For the molecule `COc1cc(/C=N/Nc2nc(Nc3ccccc3)nc(Nc3ccccc3)n2)ccc1OCc1ccccc1[N+](=O)[O-]`, the inhibition was 3.92%.

For `CCN(CC)CCN(Cc1ccc(-c2ccc(C(F)(F)F)cc2)cc1)C(=O)Cn1c(SCc2ccc(F)c(F)c2F)nc(=O)c2c1CCC2`, the inhibition came to 4.02%.

For `C=CCn1c(C)cc(C(=O)COc2ccc(S(=O)(=O)N3CCOCC3)cc2[N+](=O)[O-])c1C`, the inhibition stood at 0.91%.

Consider `COc1cc(Cc2cnc(N)nc2N)cc(OC)c1OCCCCC(=O)O`, for which the inhibition turned out to be 0.53%.

For `CS(=O)(=O)CCNc1nccc(N2CCc3ncnc(Nc4ccc(OCc5cccc(F)c5)c(Cl)c4)c3C2)n1`, the inhibition is -1.97%.

In the case of `COc1ccc(CN2CCC(CNCCc3ccccc3Oc3ccccc3)CC2)cc1`, the inhibition was -1.31%.

Take `CCc1cc(OC)ccc1C1CCN(CCCCNC(=O)c2ccc(NC(=O)c3ccc(Cl)cc3)cc2)CC1`: the inhibition is 5.73%.

For `CCOc1ccccc1CCNC(C)Cc1ccc(C(=O)Nc2ccc(CC(C)NCCc3cccc(Cl)c3)cc2)cc1` (stereo not given), the inhibition amounted to 34.1%.

For `Cc1noc(C)c1-c1cccc(CNCc2cccc(-c3ccc(-c4nc5ccccc5[nH]4)s3)c2)c1`, the inhibition is 3.74%.

Consider `N#Cc1cccc(NC(=O)Nc2ccc(-c3ccc(-c4nc5cc(C(F)(F)F)ccc5[nH]4)cc3)cc2)c1`, for which the inhibition was determined as 1.32%.

Turning to `CC(=O)Nc1cccc(C(=O)Nc2ccc(-c3cccc(-c4nc5cc(C(F)(F)F)ccc5[nH]4)c3)cc2)c1`, the inhibition came out at 0.32%.

With `Fc1cc(Cl)ccc1Nc1ccnc2cc(-c3ccc(CN4CCSCC4)o3)ccc12`, the inhibition worked out at 3.56%.

For `CCC(NC(=O)c1ccccc1NC(=O)c1ccc(C)cc1)C(=O)OC` (stereo not given), the inhibition amounted to 0.91%.

Consider `COc1cccc(-c2cc3c(NCc4ccncc4)nccc3s2)c1`, for which the inhibition came out at 3.46%.

For the molecule `CNC(=O)NC1CCN(Cc2c(-c3cccs3)nc3ccccc3c2C(=O)N[C@@H](C)C2CCCCC2)CC1`, the inhibition was found to be 0.94%.

Take `CN1CCC(NC(=O)c2cc(Oc3ccc4c(c3)CCN4C(=O)Nc3cccc(C(F)(F)F)c3)ccn2)CC1`: the inhibition was found to be 6.55%.

As to `CC(C)NC(=O)c1cccc(-c2cccc(OCCN3CCSCC3c3ccccc3)c2)c1` (stereo not given), the inhibition is 9.35%.

Turning to `NC(=O)c1cccc(C(=O)Nc2cccc(-c3cccc(-c4nc5cc(C(F)(F)F)ccc5[nH]4)c3)c2)c1`, the inhibition came out at 0.13%.

In the case of `COCCNC(=O)c1ccc(OC2CCN(CC(C)=Cc3ccccc3)CC2)c(Cl)c1`, the inhibition was 3.32%.

Consider `N=C(NCCCCC1CCCCC1)c1cccc(C(=N)NCCCCC2CCCCC2)n1`, for which the inhibition came out at 0.98%.

As for `COc1ccc2nc(C)cc(Nc3ccc(Cl)c(Cl)c3)c2c1`, the inhibition was 14.2%.

Regarding `COc1ccc(-c2cccc(NC(=O)c3ccc(C#N)cc3)c2)cc1CN1CCN(C)CC1`, the inhibition stood at 14.8%.

For `Cc1cc(C(=O)CN2C(=O)NC3(CCOc4ccccc43)C2=O)c(C)n1Cc1ccc(F)cc1` (stereo not given), the inhibition was determined as 2.31%.

As for `COc1cccc(CNC(=O)[C@@H]2CN(C(=O)c3ccccc3)CCN2)c1`, the inhibition is 0.03%.

Take `Cc1cc(N[C@@H](Cc2ccccc2)C(=O)NCCc2ccccc2)nc(NCCc2ccccc2)n1`: the inhibition is 3.79%.

With `CCn1ccc2c(N3CCCS3(=O)=O)cc(C(=O)N[C@@H](Cc3ccccc3)[C@H](O)CNC(C)(C)c3cccc(OC)c3)cc21`, the inhibition is 2.4%.

On to `N#Cc1cccc(NC(=O)Nc2cccc(-c3cccc(-c4nc5ccccc5[nH]4)c3)c2)c1`, for which the inhibition worked out at 5.22%.

As to `CCc1cc(=O)[nH]c(-n2nc(C)cc2NC(=O)CC(c2ccccc2)c2ccccc2)n1`, the inhibition is 15.2%.

Regarding `O=C(/C=C/c1ccc(Cl)c(Cl)c1)N1CCC(CCN2CCC(c3c[nH]c4cnccc34)CC2)CC1`, the inhibition came to 11.9%.

Take `CCc1nc(N)nc(N)c1-c1ccc(Cl)cc1`: the inhibition is 3.31%.

Turning to `CC1CNC(c2ccc(NC(=O)c3ccc(C(=O)Nc4ccc(C5=NC(C)CN5)cc4)cc3)cc2)=N1` (stereo not given), the inhibition worked out at 7.31%.

`COc1ccccc1CNC(=O)c1cc(OC)c(OC)cc1NC(=O)c1cccs1`: the inhibition amounted to 6%.

Regarding `O=C(/C=C/c1ccc(Cl)c(Cl)c1)NCCCCCN1CC[C@H](NC(=O)c2ccc3c(c2)OCO3)C1`, the inhibition was 5.13%.

On to `COc1ccc(CNc2cc(C)nc3sc4c(c23)CCC2(C4)OCCO2)cc1`, for which the inhibition is 1.85%.

On to `COc1ccc(CNCc2ccc(-c3cccc(-c4nc5cc(F)ccc5[nH]4)c3)cc2)cc1`, for which the inhibition turned out to be 4.45%.

As to `Cc1nc2cc(/C=C/C(=O)NC3CCC(CCN4CCc5ccc(C#N)cc5CC4)CC3)ccc2[nH]1` (stereo not given), the inhibition was determined as 2.24%.

Turning to `CC(=O)Oc1c(C2C=CCCC2)c(OC(C)=O)c2ccccc2c1OC(C)=O` (stereo not given), the inhibition came out at 3.27%.

For the molecule `CN(C(=O)Nc1ccc(F)cc1)C1CCN(CCCCCNC(=O)/C=C/c2ccc(Cl)c(Cl)c2)CC1`, the inhibition worked out at 1.65%.

In the case of `CN(C(=O)Cc1ccc(Cl)c(Cl)c1)C1CCN(CCCCCNC(=O)/C=C/c2ccc(Cl)c(Cl)c2)CC1`, the inhibition came to 3.72%.

As for `CC(C)(C)c1ccc(CNC(=O)c2ccc(-c3nc4cc(C(C)(C)C)ccc4[nH]3)cc2)cc1`, the inhibition amounted to 4.23%.
